The source of these data is PubChem BioAssay (Tox21).

A number with no mark means an inactive call. Inconclusive results are not listed. Activity calls are given as the source filed them. Unless noted, the call rests on the fitted dose curve.

The target in test [1] is Estrogen receptor (Homo sapiens) (UniProt P03372). The experiment in a line: qHTS assay to identify small molecule agonists of the estrogen receptor alpha (ER-alpha) signaling pathway in the presence of an antagonist (AID 1259383). Further: top concentration of the series differs between compounds; nearly all actives have a fitted effect of over 15% in size. The essentials: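 VM7Luc4E2 cells express endogenous full-length ER-alpha with an ERE-luciferase reporter and were hormone-deprived for 5 days. Compounds at 15 concentrations were added with 10.0nM ICI-182,780 for 22hr at 37C. Luminescence was read with ONE-Glo.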
Sequence of Estrogen receptor (Homo sapiens) (P03372 whole entry, looked up): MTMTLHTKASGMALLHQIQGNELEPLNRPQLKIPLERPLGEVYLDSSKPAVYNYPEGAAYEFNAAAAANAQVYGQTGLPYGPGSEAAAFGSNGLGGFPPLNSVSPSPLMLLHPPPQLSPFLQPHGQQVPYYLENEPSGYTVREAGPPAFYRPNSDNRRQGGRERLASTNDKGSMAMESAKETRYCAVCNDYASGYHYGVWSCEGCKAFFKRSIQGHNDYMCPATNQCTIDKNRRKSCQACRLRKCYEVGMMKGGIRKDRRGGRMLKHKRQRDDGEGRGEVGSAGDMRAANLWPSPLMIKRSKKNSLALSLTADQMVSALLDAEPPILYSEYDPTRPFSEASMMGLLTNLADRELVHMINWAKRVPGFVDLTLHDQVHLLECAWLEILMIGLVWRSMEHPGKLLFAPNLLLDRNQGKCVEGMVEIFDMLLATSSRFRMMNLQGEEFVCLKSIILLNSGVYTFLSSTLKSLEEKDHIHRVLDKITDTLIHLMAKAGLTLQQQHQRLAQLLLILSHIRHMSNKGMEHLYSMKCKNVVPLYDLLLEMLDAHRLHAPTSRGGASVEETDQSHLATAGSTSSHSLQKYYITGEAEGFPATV

Test [2] is described as follows: qHTS assay to identify small molecule agonists or antagonists of the thyroid stimulating hormone receptor (TSHR) signaling pathway - wild type cell line counter screen (AID 1259384). An outline of the steps: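 Wild-type HEK293 cells were plated 18 h at 37 C/5% CO2, pin-dosed with compound plus Ro20-1724 medium, held 30 min at room temperature, then given cAMP-d2 and anti-cAMP-cryptate; fluorescence was read after 1 h. Fifteen concentrations, triplicate.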
(In general: Quantitative high-throughput screening tests each substance at several concentrations.)

The target of test [3] is Thyrotropin receptor (Homo sapiens) (UniProt P16473). The test can be described thus: qHTS assay to identify small molecule antagonists of the thyroid stimulating hormone receptor (TSHR) signaling pathway (AID 1259385). Further: nearly all actives have a fitted effect of over 20% in size. The essentials: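 TSHR-HEK293 cells were plated and held 18 h at 37C/5% CO2, then given compound plus Ro20-1724 and stimulated with TSH at 1.5 ng/mL final. After 30 min at room temperature, cAMP was detected with cAMP-d2/anti-cAMP-cryptate (1 h) by fluorescence.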
Sequence of Thyrotropin receptor (Homo sapiens) (P16473 whole entry, looked up): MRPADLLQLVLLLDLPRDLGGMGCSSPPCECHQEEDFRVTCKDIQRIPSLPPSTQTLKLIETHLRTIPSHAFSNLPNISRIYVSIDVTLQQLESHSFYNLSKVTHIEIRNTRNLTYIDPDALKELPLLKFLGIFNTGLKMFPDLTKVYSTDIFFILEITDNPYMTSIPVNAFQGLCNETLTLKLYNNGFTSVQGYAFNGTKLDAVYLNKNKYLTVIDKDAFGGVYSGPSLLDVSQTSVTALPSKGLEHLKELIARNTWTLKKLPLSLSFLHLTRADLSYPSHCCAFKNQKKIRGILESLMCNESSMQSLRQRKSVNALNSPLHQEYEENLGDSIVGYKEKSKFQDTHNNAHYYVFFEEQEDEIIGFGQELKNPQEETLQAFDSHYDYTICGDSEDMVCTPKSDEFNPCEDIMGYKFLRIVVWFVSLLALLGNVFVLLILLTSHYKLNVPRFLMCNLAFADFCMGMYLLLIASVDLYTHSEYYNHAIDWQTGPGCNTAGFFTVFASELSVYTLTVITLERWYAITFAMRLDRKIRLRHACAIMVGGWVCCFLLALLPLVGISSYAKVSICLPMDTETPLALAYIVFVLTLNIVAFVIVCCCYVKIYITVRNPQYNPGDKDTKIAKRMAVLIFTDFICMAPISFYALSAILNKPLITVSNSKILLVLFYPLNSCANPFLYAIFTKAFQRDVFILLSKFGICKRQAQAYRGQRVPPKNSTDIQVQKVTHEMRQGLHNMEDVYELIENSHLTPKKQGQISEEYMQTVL

Test [4] is described as follows: qHTS assay to identify small molecule agonists of the estrogen receptor alpha (ER-alpha) signaling pathway in the presence of an antagonist - cell viability counter screen (AID 1259386; active means well fitted curve in the direction sought with a large enough effect in the repeat runs; an effect the other way counts as inactive or inconclusive;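 further: series mostly up to about 92 µM; cells exposed to compounds for 22 h at 37 °C before the viability read; nearly all actives have a fitted effect of over 30% in size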). The essentials: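 Cell viability in VM7Luc4E2 cells (endogenous full-length ER-alpha) measured by CellTiter-Fluor fluorescence in the same wells as the luciferase screen. Cells pre-cultured 5 days in charcoal-stripped serum, then treated 22 h with compounds at 15 concentrations plus 10.0nM ICI-182,780.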

The target of test [5] is Progesterone receptor (Homo sapiens) (UniProt P06401). The test can be described thus: qHTS assay to identify small molecule agonists of the progesterone receptor (PR) signaling pathway (AID 1346784). Further: nearly all actives have a fitted effect of over 30% in size. Further: potency means the concentration at half of the fitted maximal effect. An outline of the steps:
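Compounds were tested for PR agonism in HEK 293T cells bearing a beta-lactamase gene under UAS control. Treatment lasted 16 hr at 37C; signal came from fluorescence of a FRET substrate.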

The target is the same in test [6]. The experiment in a line: qHTS assay to identify small molecule antagonists of the progesterone receptor (PR) signaling pathway (AID 1346795; active means well fitted inhibition curve with a large enough effect in the signal ratio in the repeat runs, not every such curve was filed as active; the % refers to the signal ratio). The essentials:
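In HEK293T cells bearing the PR-UAS-bla reporter, compound effects on promegestone-driven (1 nM) beta-lactamase expression are assessed after 16 hr using a fluorescent FRET substrate incubated 2 hr at room temperature.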

A short description of test [7]: qHTS assay to identify small molecule antagonists of the progesterone receptor (PR) signaling pathway - cell viability counter screen (AID 1346798; active means well fitted curve in the direction sought with a large enough effect in the repeat runs; an effect the other way counts as inactive or inconclusive; further: series mostly up to about 92 µM; nearly all actives have a fitted effect of over 50% in size). The essentials: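 Following a 4 hr attachment, PR-UAS-bla HEK293T cells in charcoal-stripped FBS medium were exposed to compounds with R5020 for 16 hr; CellTiter-Glo was added and luminescence read after 30 min at room temperature.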

Test [8] can be described thus: qHTS assay to identify small molecule agonists of the progesterone receptor (PR) signaling pathway - cell viability counter screen (AID 1346799). Further: nearly all actives have a fitted effect of over 45% in size. The essentials:
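Here, 3,000 PR-UAS-bla HEK293T cells per well were treated with compounds for 16 hr after a 6 hr preincubation at 37C and 5% CO2; cell viability is the CellTiter-Glo luminescence signal.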

Test [9] can be described thus: qHTS assay to identify small molecule antagonists of the TGF-beta/Smad signaling pathway - cell viability counter screen (AID 1346824; active means well fitted curve in the direction sought with a large enough effect in the repeat runs; an effect the other way counts as inactive or inconclusive; further: nearly all actives have a fitted effect of over 50% in size). The essentials:
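SBE-bla HEK 293T cells were plated overnight at 37 C, then given compounds in DMSO plus TGF-beta1 (added as 0.25 ng/mL solution) for 5 hr. After the bla read, CellTiter-Glo was added to the same wells and luminescence read after 30 min at room temperature.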

Test [10] is described as follows: qHTS assay to identify small molecule agonists of the TGF-beta/Smad signaling pathway - cell viability counter screen (AID 1346829; active means well fitted curve in the direction sought with a large enough effect in the repeat runs; an effect the other way counts as inactive or inconclusive; further: top concentration of the series differs between compounds; nearly all actives have a fitted effect of over 45% in size). An outline of the steps:
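Here the cytotoxicity of library compounds is measured in SBE-bla HEK 293T cells treated for 5 hr, using CellTiter-Glo added to wells already read for the beta-lactamase reporter.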
On the % scale 0 is the no-effect control and ±100 the full control effect.

Sequence of Progesterone receptor (Homo sapiens) (P06401 whole entry, looked up): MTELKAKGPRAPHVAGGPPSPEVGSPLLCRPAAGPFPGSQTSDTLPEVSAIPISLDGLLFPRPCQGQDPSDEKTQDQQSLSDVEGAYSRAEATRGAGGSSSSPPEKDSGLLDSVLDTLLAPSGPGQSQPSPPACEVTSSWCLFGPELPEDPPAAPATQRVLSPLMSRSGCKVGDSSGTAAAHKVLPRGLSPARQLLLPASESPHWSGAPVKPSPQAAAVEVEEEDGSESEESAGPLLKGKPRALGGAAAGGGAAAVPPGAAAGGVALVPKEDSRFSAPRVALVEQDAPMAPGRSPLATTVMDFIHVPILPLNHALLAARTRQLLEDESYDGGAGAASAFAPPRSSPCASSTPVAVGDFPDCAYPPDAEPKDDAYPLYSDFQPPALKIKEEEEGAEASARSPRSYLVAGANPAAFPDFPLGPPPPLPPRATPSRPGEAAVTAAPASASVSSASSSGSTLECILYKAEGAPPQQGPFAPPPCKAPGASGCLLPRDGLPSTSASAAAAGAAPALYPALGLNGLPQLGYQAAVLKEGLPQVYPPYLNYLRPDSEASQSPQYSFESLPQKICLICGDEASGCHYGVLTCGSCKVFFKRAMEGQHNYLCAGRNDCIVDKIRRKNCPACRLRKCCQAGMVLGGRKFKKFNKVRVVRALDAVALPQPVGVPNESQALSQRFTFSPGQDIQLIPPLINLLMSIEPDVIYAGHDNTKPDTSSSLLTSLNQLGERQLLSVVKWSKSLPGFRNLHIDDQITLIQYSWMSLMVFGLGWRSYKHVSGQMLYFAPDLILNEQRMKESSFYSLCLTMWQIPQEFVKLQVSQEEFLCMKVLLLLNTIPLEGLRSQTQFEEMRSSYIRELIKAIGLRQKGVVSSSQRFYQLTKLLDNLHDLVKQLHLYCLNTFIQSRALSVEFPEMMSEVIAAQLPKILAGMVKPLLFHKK

As to `CCCCCCCOC(C)=O`, the Potency result in [1], in [5], in [6] and in test [8] was “inactive” throughout. For the same molecule, the result in test [2], in [3], in test [4], in test [7], in test [9] and in test [10] was inactive.

As to `C/C=C(\C)C=O`, the Potency result in [1], in test [6] and in [8] was “inactive” each time. Also, the molecule was called inactive in test [2], in test [3], in [4], in [9] and in test [10]. The Potency in [5] is 21.8 µM (active).

For `COC(=O)/C=C(\C)CCC=C(C)C`, the Potency result in [1], in test [5], in test [6] and in test [8] was “inactive” in each case. The molecule was classed as inactive in test [2], in test [3], in [4], in test [7], in [9] and in [10].

On to `O=C(O)CCCCCCCCCC(=O)O`, for which the Potency entry in [1], in test [5], in test [6] and in test [8] was “inactive” in each case. The outcome in [2], in test [3], in test [4], in test [7], in test [9] and in test [10] was inactive.

`CCCCCCCCCCCC(C)=O`: the Potency entry in [1], in [5], in [6] and in [8] was “inactive” throughout. Further, the call in [2], in test [3], in [4], in test [7], in [9] and in test [10] was inactive.

With `OCCC(F)(F)C(F)(F)C(F)(F)C(F)(F)C(F)(F)C(F)(F)F`, the Potency entry in test [1], in test [5] and in test [6] was “inactive” throughout. Further, the outcome in [2], in [3], in test [4], in [7], in test [9] and in [10] was inactive.

As to `CCCCCCCCCCCCCCBr`, the Potency result in [1], in test [5] and in [6] was “inactive” in each case. Also, the call in test [2], in test [3], in test [4], in test [9] and in [10] was inactive.

As to `COc1ccccc1N1CCN(CC(O)COc2cc(OC)c(OC)c(OC)c2)CC1` (stereo unspecified), the Potency result in [1], in test [5] and in test [6] was “inactive” throughout. Moreover, the result in [2], in [3], in [4], in test [9] and in [10] was inactive.

For `NCC1CCC(C(=O)Oc2ccc(CCC(=O)O)cc2)CC1` (stereo unspecified), the Potency result in [1], in test [5], in test [6] and in test [8] was “inactive” each time. For the same molecule, the molecule was classed as inactive in [2], in test [3], in [4], in test [9] and in [10].

As for `CCOC(=O)CC`, the Potency result in [1], in [5], in test [6] and in [8] was “inactive” in each case. For the same molecule, the call in test [2], in test [3], in test [4], in test [7], in test [9] and in test [10] was inactive.

Regarding `CCCCN1C(=O)c2ccccc2C1=O`, the Potency entry in test [1], in test [5], in test [6] and in test [8] was “inactive” throughout. The outcome in test [2], in test [3], in [4] and in test [9] was inactive.

As for `C/C(Cl)=C/CCl`, the Potency entry in [1], in test [5], in [6] and in test [8] was “inactive” in each case. In addition, the result in test [2], in [3], in test [4], in test [7], in test [9] and in [10] was inactive.

For the molecule `CCC(C)SSC(C)CC` (stereo unspecified), the Potency result in [1], in test [5] and in test [6] was “inactive” in each case. Also, the result in test [2], in test [3], in [4], in [9] and in test [10] was inactive.

As for `CN(C)CCC[C@@]1(c2ccc(F)cc2)OCc2cc(C#N)ccc21`, the Potency result in [1], in [5] and in [6] was “inactive” throughout. Further, the molecule was called inactive in test [2], in test [3], in test [4], in [9] and in [10].

In the case of `Cc1ccc(Br)cc1`, the Potency entry in [1], in test [5], in test [6] and in test [8] was “inactive” throughout. Also, the molecule was called inactive in test [2], in [3], in [4], in test [7], in test [9] and in [10].

Take `CCC(C)(C)C`: the Potency entry in test [1], in [5], in [6] and in [8] was “inactive” each time. The molecule was called inactive in test [2], in test [3], in [4], in [9] and in test [10].

Turning to `CC(C)(O)CCCC1=CCC(C=O)CC1` (stereo unspecified), the Potency entry in [1], in test [5], in test [6] and in test [8] was “inactive” in each case. The molecule was classed as inactive in [2], in test [3], in test [4], in test [7], in test [9] and in test [10].

`C/C(=N\O)c1ccc(OCC(=O)N2CCCCC2)cc1`: the Potency result in test [1], in test [5], in test [6] and in [8] was “inactive” each time. Also, the outcome in [2], in test [3], in test [4], in [7], in test [9] and in test [10] was inactive.

As to `CC(CC(=O)Cl)CC(C)(C)C` (stereo unspecified), the Potency result in test [1] and in [6] was “inactive” in each case. Also, the outcome in [2], in test [3], in [4], in test [7], in test [9] and in [10] was inactive. The Potency in [5] was 12.3 µM (active).

In the case of `CC(C)C(=O)Nc1cccc(C2CN3CCSC3=N2)c1` (stereo unspecified), the Potency result in [1], in [5], in [6] and in test [8] was “inactive” throughout. In addition, the outcome in [2], in test [3], in [4], in test [7], in test [9] and in [10] was inactive.

As for `CCCC(=O)CC`, the Potency result in test [1], in test [5] and in test [6] was “inactive” throughout. The outcome in test [2], in test [3], in test [4], in test [7], in test [9] and in test [10] was inactive.

`CCCCCCCCCCCCCCCC(=O)OC`: the activation in [1] was -2.08% [at 19 µM]; in test [5], -3.12% [at 19 µM]. Besides, in test [2], the cAMP activity change is -2.44% [at 18.9 µM]. In addition, the activity change, negative = inhibition was 1.93% [at 19 µM] in test [3] and 0.526% [at 18.9 µM] in [6]. The activity change, negative = cytotoxicity is -0.526% [at 19 µM] in [4], 20% [at 18.9 µM] in test [7] and -0.944% [at 15.8 µM] in test [10]. For the same molecule, the viability change, negative = cytotoxic in test [9] was 1.68% [at 15.8 µM].

With `CCCCC(CC)COC(=O)CC#N` (stereo unspecified), the Potency result in test [1], in test [5], in test [6] and in [8] was “inactive” throughout. Moreover, the molecule was classed as inactive in test [2], in test [3], in [4], in [9] and in [10].

Turning to `O=C(OOC(=O)c1ccccc1)c1ccccc1`, the Potency entry in [1], in test [5], in test [6] and in test [8] was “inactive” in each case. Further, the molecule was classed as inactive in test [2], in test [3], in [4], in [9] and in [10].
